This note sets out measurements from PubChem BioAssay AID1508600 (Functional Genomics Laboratory (NCATS/FGL), 2020).

The whole screen tested about 53,000 sequences, of which about 3,700 (7%) were called active.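 Rule for the calls: active = gene knockdowns whose robust z-score for IL-1 alpha signal is at least 2 or at most -2, so actives lie on both sides; inactive = the rest.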 The entries come from a sample that favours actives as a whole.

This experiment is described as follows: Components of the Cytosolic LPS Sensing Pathway: Gene Identification via Genome-wide siRNA Screen.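 Note: robust z of the log signal after scaling to non-targeting control siRNA wells of the plate.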 As to conditions: RAW264.7 macrophages, IL-1a HTRF, actives lie on both sides, screened at 100 nM (by protocol), cells primed 5 h with Pam3CSK4 first. The procedure, abridged:
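Mouse macrophage line RAW264.7 is transfected with siRNA (100 nM final), grown 48h, primed with TLR ligand Pam3CSK4 5 h and given intracellular LipidA 24 h. IL-1a in supernatant is read by HTRF and viability by luminescence.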
In general terms: Time-resolved FRET reads energy transfer from a long-lived donor to a nearby acceptor.
Take GGACCUUUUUAUCCAACGCTT against Mcts2: the z-score is 0.46 (inactive).

For the sequence GCAAAAGGAAACGAUCUCATT against Fbxo43, the z-score was -0.302 (inactive).

GGUAAAUUCAACUGGAAGGTT against Lyar: the z-score was 0.194 (inactive).

As to GGAUUUAGGCCUUAUCAUCTT against Atf3, the z-score is -2.12 (active).

Turning to GGGUUGGAUAGAAUAUUGUTT against Xk, the z-score is 1.4 (inactive).

With GGAUUAUCAAUGAAUAGCATT against Gabrb2, the z-score is 0.913 (inactive).

Consider GGAAUUAUAGGACUUGUUCTT against Serinc1, for which the z-score is 0.256 (inactive).

As for GGACUCCAACCACACUAUCTT against Rab4b, the z-score is 0.847 (inactive).

Turning to “GCAACUGAGAGAUGUCAUCTT against Gbp6”, the z-score was -0.806 (inactive).

Consider CCAUGAUUAAGGGUCUCUATT against Ldha, for which the z-score was 0.111 (inactive).

With CCAUUCCCGCAUCCAUGUGTT against Zfp672, the z-score was -2.23 (active).

As to GGAGUUUUUAUUCAAGGAATT against Slc35b3, the z-score is -1.07 (inactive).

Take GGAGAUGAUGAUUUACAAATT against Spred1: the z-score is 0.723 (inactive).

With GGAAUAUGACUACAUGAAATT against Calu, the z-score was -0.0124 (inactive).

Regarding CCCAAGCCUACCUUACGAGTT against Hipk2, the z-score was -1.67 (inactive).

Turning to GGUGGUUGAACAUAAGACUTT against Zfp688, the z-score was 1.27 (inactive).

For the sequence GGGUAUUCUGUGUGUUACUTT against Hsd3b1, the z-score was 2.06 (active).

With CCAUCUUGACAUCUCGUGUTT against Olfr592, the z-score is -1.9 (inactive).

For the sequence CCUAUGUGCGUUCCAAGCATT against Eif5b, the z-score was -0.432 (inactive).

GGUGAAAGAGAAGACUGAATT against Aimp1: the z-score is -0.418 (inactive).

In the case of GCAACGGAGGGUCAUUUCATT against Wipf2, the z-score is 2.54 (active).

On to GGGUAAGAGUUACAGAAUATT against Serpinb8, for which the z-score was -0.0947 (inactive).

With CCCACUGUGAAGAGAGGCATT against Xlr3c, the z-score is -1.41 (inactive).

With GGAUCUCCUUUUUUUUCAATT against Gabrr1, the z-score is 0.0887 (inactive).

Turning to GCUCGAAAACUGAGAGUUATT against Pcdhgb1, the z-score is 3.32 (active).

Take GGGUCUUCUUCCUGAGUGUTT against Ak8: the z-score is -1.67 (inactive).

As to CGAAAAUAUGGAUACUACUTT against Ippk, the z-score was 0.732 (inactive).

Turning to GGCACCAAGCUCGAUGAUGTT against Sh3gl2, the z-score was -1.41 (inactive).

Regarding GGCCUUAGUAUUCUGCCUCTT against Nuak1, the z-score was 0.395 (inactive).

As for GAUGGAUCGAACUCUGCACTT against Stard10, the z-score is -0.957 (inactive).

Regarding GGCAAGACUAUGAAUAUAATT against Ufsp2, the z-score was -0.486 (inactive).

For GGCUAUCCUCUUUUACCAUTT against Dele1, the z-score was -0.374 (inactive).

GGUAACUGUGGACUUAUCUTT against Olfr665: the z-score was -2.17 (active).

GGAUGUGCCUCGGUUGGAUTT against Gulo: the z-score is 0.663 (inactive).

Take CGGUAAUCAUUGCUGUUCUTT against H2-K1: the z-score was 1.05 (inactive).

Take GGACUUUGUGAUCUUUCCATT against Pias2: the z-score was -0.57 (inactive).

Consider GGUCCUGUUGAGAAUUUAATT against Zdhhc15, for which the z-score was 0.464 (inactive).

For GCACUACCACUGUCAGCAATT against Ldb3, the z-score is -0.734 (inactive).

With GCUCUGUCUUAAGAGACUATT against Smo, the z-score is 2.39 (active).

For the sequence GCUGUCCAAGUACGAGACATT against Atoh7, the z-score is 0.0721 (inactive).

Consider GGCUGUGGUGCUCAAUAAGTT against Clstn2, for which the z-score was -1.29 (inactive).

Turning to GGAAUUGACUUUAAGACAATT against Boll, the z-score was -0.413 (inactive).

For the sequence “CCAUCAUGAACACUCAACATT against Olfr462”, the z-score was -2.59 (active).

As for GCCCUACUAAGUCAAUUAATT against 1700055D18Rik, the z-score was 0.248 (inactive).

As to GCAUUGGUGUUUAGUUGGUTT against Gdf2, the z-score was 1.11 (inactive).

Regarding GGGAAUAAUGUCUAGUUUGTT against Fam126a, the z-score was 0.215 (inactive).

For GCUCAGGCAAGACUCAUUGTT against Trim45, the z-score was -0.57 (inactive).

Turning to “GCCGGGACCAUGAUUAUAGTT against Rbm10”, the z-score was 2.7 (active).

Take CCAGGAUCAUUCUUCUGAATT against Chrna7: the z-score is -0.563 (inactive).

As for GGAAGUGGCCUUAAAGUAUTT against Arhgef37, the z-score is -1.67 (inactive).

Take GCUCCACAAGAUGUAAAGGTT against Il21: the z-score was 0.11 (inactive).

CGUUACCAUGAGAGUUAAUTT against Pcdhb19: the z-score was 3.83 (active).

With GCUCCUACGUGUCAGCCUUTT against Skor1, the z-score was -0.815 (inactive).

CCGAAGUGCAACAAGCCAATT against Abl2: the z-score is 1.17 (inactive).

CCAUUUAUAUCAGGCAUCATT against Lrit1: the z-score was -0.647 (inactive).

Turning to GGACGUGUACAUUGUCAAGTT against Unc5a, the z-score is 2.07 (active).

In the case of GCACGAGGAUUCAGAUAUCTT against Gusb, the z-score was -0.449 (inactive).

Regarding GCUGGACCUUCAUGUAAUATT against Pcsk1, the z-score was -0.234 (inactive).

In the case of CGAAACCAACAGUUAGAAGTT against Cby1, the z-score was 0.71 (inactive).

On to GCUCUCUCUCUUCUUACUGTT against Olfr1160, for which the z-score was -2.16 (active).

Take CGGACGAUUCGUGUCAAUUTT against Ppie: the z-score was 0.619 (inactive).

Regarding GGCUAACACUUAAAUUAGCTT against Atoh8, the z-score is 0.00248 (inactive).

As for GGGAAAGAUUCAUGUUACUTT against Mug2, the z-score is -0.804 (inactive).

For the sequence GCCUUAAUACUCACCAGGGTT against Zscan2, the z-score is 0.702 (inactive).

Take GGAGCUGAUAAGAAAACUATT against Gbp2: the z-score was 0.486 (inactive).

Take GCCCUAAUCUAUGGGACAUTT against Tmem179: the z-score is 3.06 (active).

In the case of GGUCACUCGGUUCACAAAATT against Bid, the z-score was -0.731 (inactive).

GGAAUUCUUAGCCAAUGCCTT against Gas2l1: the z-score was 0.396 (inactive).

As for GGAGAUGUGUUGAGUUUUCTT against Abcg2, the z-score was 4.47 (active).
